Results taken from publication PMC5540273 (PLoS ONE, 2017).

Assays:
Details in all cases: concentration: 1 μM, replicates: in singlicate; n = 1
HUNK = system: HUNK
ICK = system: ICK
IGF1R = system: IGF1R
IKK-alpha = system: T1, IKK-alpha
T1 construct: gene CHUK

IKK-beta = system: T2, IKK-beta
T2 construct: gene IKBKB

IKK-epsilon = system: T3, IKK-epsilon
T3 construct: gene IKBKE

INSRR = system: INSRR
INSR = system: INSR
IRAK1 = system: IRAK1
IRAK3 = system: IRAK3
IRAK4 = system: IRAK4
ITK = system: ITK
[1] = system: JAK1(JH1domain-catalytic)
[2] = system: JAK1(JH2domain-pseudokinase)
[3] = system: JAK2(JH1domain-catalytic)
[4] = system: JAK3(JH1domain-catalytic)
JNK1 = system: T4, JNK1
T4 construct: gene MAPK8

JNK2 = system: T5, JNK2
T5 construct: gene MAPK9

JNK3 = system: T6, JNK3
T6 construct: gene MAPK10

KIT-autoinhibited = system: KIT-autoinhibited
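Further: KINOMEscan kinase panel screen.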

Row | Structure (SMILES) | %Inh (HUNK) | %Inh (ICK) | %Inh (IGF1R) | %Inh (IKK-alpha) | %Inh (IKK-beta) | %Inh (IKK-epsilon) | %Inh (INSRR) | %Inh (INSR) | %Inh (IRAK1) | %Inh (IRAK3) | %Inh (IRAK4) | %Inh (ITK) | %Inh [1] | %Inh [2] | %Inh [3] | %Inh [4] | %Inh (JNK1) | %Inh (JNK2) | %Inh (JNK3) | %Inh (KIT-autoinhibited)
1 | COC(=O)c1c(-c2ccccc2)c2cc(OC)ccc2c(=O)n1Cc1ccccc1 | 0% | 0% | 0% | 5% | 4% | 0% | 9% | 0% | 11% | 12% | 10% | 9% | 10% | 0% | 0% | 0% | 66% | 68% | 85% | 6%
2 | Cc1ccc(-c2cc(-c3c[nH]nc3-c3ccccn3)ccn2)cc1 [GW684088] | 1% | 0% | 36% | 0% | 0% | 9% | 0% | 0% | 0% | 7% | 0% | 0% | 12% | 1% | 0% | 0% | 29% | 36% | 53% | 2%
3 | COc1ccc(CNC(=O)NC2CCN(c3ccnc(Nc4cc(OC)c(OC)c(OC)c4)n3)C2)cc1 (stereo not shown) [GSK1379748] | 3% | 8% | 0% | 0% | 0% | 20% | 0% | 0% | 63% | 63% | 0% | 7% | 0% | 0% | 87% | 0% | 0% | 0% | 0% | 0%
4 | Nc1nc(-c2nccs2)c(-c2ccnc3ccccc23)s1 [GW693542] | 23% | 0% | 10% | 0% | 9% | 31% | 0% | 0% | 18% | 7% | 16% | 6% | 17% | 0% | 10% | 0% | 20% | 22% | 1% | 0%
5 | Cc1cc(NCC(c2ccccc2)c2ccccc2)nc(NCc2ccc(C(F)(F)F)cc2)n1 [GW497681] | 13% | 0% | 27% | 0% | 0% | 26% | 0% | 0% | 23% | 0% | 8% | 0% | 10% | 0% | 0% | 0% | 0% | 0% | 0% | 0%
6 | CN1C(=O)C(Nc2ccc(Cl)c(C(=O)O)c2)=C(c2ccc(Cl)cc2)C1=O [SB-404290] | 32% | 20% | 0% | 0% | 17% | 0% | 14% | 0% | 0% | 0% | 0% | 4% | 0% | 17% | 8% | 0% | 26% | 2% | 7% | 0%
7 | Cc1ccc(NC(=O)Nc2cc(C(C)(C)C)nn2-c2ccccc2)cc1 [GSK1014915] | 0% | 23% | 8% | 22% | 20% | 1% | 0% | 13% | 23% | 100% | 23% | 12% | 0% | 0% | 13% | 0% | 45% | 39% | 10% | 0%
8 | O=C(Nc1n[nH]c2cc(-c3cccc(F)c3F)ccc12)C1CC1 [SB-733894] | 0% | 22% | 0% | 0% | 5% | 11% | 0% | 41% | 0% | 10% | 0% | 0% | 0% | 67% | 27% | 18% | 32% | 0% | 1% | 6%
9 | COC(=O)c1c(-c2ccccc2)c2cc(C(=O)O)ccc2c(=O)n1Cc1ccccc1 | 43% | 0% | 4% | 0% | 0% | 0% | 7% | 0% | 18% | 0% | 22% | 5% | 2% | 0% | 0% | 0% | 0% | 0% | 0% | 0%
10 | Cc1cccc(-c2cc(Nc3ccncc3)c3ccccc3n2)n1 [GSK223675] | 0% | 11% | 0% | 0% | 0% | 36% | 0% | 14% | 15% | 0% | 13% | 0% | 11% | 5% | 100% | 0% | 11% | 27% | 15% | 0%
11 | COc1cc2ncn(-c3cc(OCC4CCCO4)c(C(N)=O)s3)c2cc1OC (stereo not shown) [GSK204607] | 0% | 0% | 6% | 0% | 0% | 24% | 0% | 0% | 0% | 0% | 0% | 5% | 0% | 0% | 1% | 0% | 0% | 17% | 7% | 0%
12 | O=S(=O)(c1ccc(-c2ccnc3[nH]ccc23)cc1)N1CCCC1 [GSK846226] | 0% | 0% | 0% | 29% | 94.3% | 31% | 0% | 0% | 8% | 22% | 2% | 10% | 16% | 3% | 86% | 0% | 26% | 24% | 17% | 0%
13 | O=C(Nc1n[nH]c2nc(-c3nccs3)c(Br)cc12)C1CC1 [SB-742251] | 0% | 61% | 0% | 54% | 49% | 1% | 0% | 2% | 64% | 4% | 43% | 13% | 1% | 21% | 36% | 0% | 41% | 16% | 16% | 0%
14 | COc1cccc(NC(=O)NC2CCN(c3ccnc(Nc4ccc(F)cc4)n3)C2)c1 (stereo not shown) [GSK1379721] | 13% | 25% | 0% | 0% | 0% | 15% | 0% | 14% | 12% | 0% | 12% | 0% | 7% | 0% | 20% | 0% | 0% | 4% | 0% | 0%
